Results published in PubChem BioAssay.
Several values for one entry are separate records, joined by “and”; a condition that tells them apart may be missing. Identical values can stand only once. Results filed as inconclusive are left out. Activity calls are given as the source filed them.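 Rule for the calls, unless noted: active = normalized viability below 100% at a tested concentration; inactive = the rest.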

Legend:
[1] = growth inhibition of DIPG glioma cells, dose response, cell-based, SU-DIPG-XVII, MIPE5.0, CellTiter-Glo, qHTS (AID 1347060; cut-off not given, nearly all actives have AC50 up to about 26 µM;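 for AC50: cells exposed to compound for 48 hours before viability readout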); conditions: SU-DIPG-XVII viability, CellTiter-Glo ATP luminescence
[2] = growth inhibition of DIPG glioma cells, dose response, cell-based, SU-DIPG-XIII, MIPE5.0, CellTiter-Glo, qHTS (AID 1347064; cut-off not given, nearly all actives have AC50 up to about 23 µM;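 note: cells exposed to compound for 48 hours before the viability read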); conditions: SU-DIPG-XIII viability, CellTiter-Glo ATP luminescence
[3] = viability loss in pontine glioma line – cell-based, SU-DIPG-XXV, MIPE5.0, CellTiter-Glo, qHTS, dose response (AID 1347065; cut-off not given, nearly all actives have AC50 up to about 26 µM;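 note: cells exposed to compound for 48 hours before ATP readout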); conditions: CellTiter-Glo ATP luminescence
[4] = liver-stage malaria parasite growth inhibition, primary screen, cell-based, HepG2, luciferase luminescence, HepG2 viability (AID 624349; in the data active = parasite load remaining mostly below about 12%, no sharp cut-off; inactive = mostly above about 10%;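 note: 100% = mean of DMSO negative control wells on the same plate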); conditions: P. berghei liver stage in HepG2, luciferase luminescence, concentration not given here; parasite load remaining: stronger effect = lower value; viability: measured here: HepG2 viability without parasites
[5] = growth inhibition of DIPG glioma cells, dose response, cell-based, SU-DIPG-IV, MIPE4.0, CellTiter-Glo, qHTS (AID 1347063; cut-off not given, nearly all actives have AC50 up to about 30 µM;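 note: compound exposure lasted 48 hours before the viability readout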); conditions: SU-DIPG-IV viability, CellTiter-Glo ATP luminescence
[6] = SU-DIPG-VI glioma cell viability, MIPE4.0 library, CellTiter-Glo luminescence, qHTS (AID 1347066; cut-off not given, nearly all actives have AC50 up to about 30 µM;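 note: cells exposed to compound for 48 hours before readout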); conditions: CellTiter-Glo ATP luminescence
[7] = JHH-DIPG-1 glioma cell viability, MIPE5.0 library, CellTiter-Glo luminescence, qHTS (AID 1347067; cut-off not given, nearly all actives have AC50 up to about 26 µM;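 note: cells exposed to compound for 48 hours before readout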); conditions: JHH-DIPG-1 glioma viability, CellTiter-Glo ATP luminescence
[8] = SU-DIPG-XXV glioma cell viability, MIPE5.0 library, qHTS (AID 1347068; cut-off not given, nearly all actives have IC50 up to about 30 µM;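 for IC50: cells exposed to compound for 48 hours before viability readout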)
[9] = sensitizers of A549 cells to miR-34 induction, primary screen, imaging, A549 dox-inducible miR-34, nuclei and caspase counts (AID 1347080;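 active = compounds whose cell count with miR-34 switched on is under 0.7 times the count with it off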); conditions: A549 miR-34 inducible, Hoechst nuclei count, 48 h
[10] = survival rescue of mitochondrial mutant cells in low glucose, primary screen, MELAS cybrids, Rieske KO mouse fibroblasts, CellTiter-Glo (AID 1508586;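 active = mean z-score across replicates of 1.96 or higher in either the MELAS or the Rieske mutant cell line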;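 note: z relative to plate mean and SD of compound and empty wells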)
[11] = ovarian cancer cell viability with rucaparib, profiling panel, oncology-focused library, rucaparib conditional (AID 1508598); conditions: patient-derived ovarian cancer cells, CellTiter-Glo viability, 144 h, stronger effect = lower value
[12] = viability rescue of complex I mutant cybrids, primary screen, cell-based, galactose medium, ATP luminescence (AID 1645843;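 active = z-score of at least 1.8 in each of two replicates, scored against plate mean and spread of sample wells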;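 note: positive z means more ATP and so rescue of galactose-driven cybrid death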); conditions: complex I mutant cybrid cells, 72 h, stronger effect = higher value
[13] = modifiers of HSF1 nuclear foci, imaging, Selleck Cancer Library (AID 1347162; in the data active = plate-normalised HSF1 focus index below about 0.46); conditions: human cells, at 10 µM; SSMD: measured here: HSF1 foci SSMD mean; cell count: measured here: cell number; plate-normalised HSF1 focus index: stronger effect = lower value
[14] = stronger effect = lower value, cell number ratio, induced over uninduced
[15] = measured here: relative caspase fold change +Dox/-Dox
[16] = measured here: total cells with miR-34 induction, stronger effect = lower value
[17] = measured here: total cells without miR-34 induction
[18] = MELAS cybrid survival, CellTiter-Glo 48 h, stronger effect = higher value
[19] = Rieske KO mouse fibroblast survival, CellTiter-Glo 72 h
[20] = at 0.000305 µM, OCI-C5x cells, with rucaparib 10 µM, 100% = cells with rucaparib alone
[21] = at 0.000305 µM, OCI-C5x cells, without rucaparib
[22] = at 0.000305 µM, OCI-P5x cells, with rucaparib 20 µM, 100% = cells with rucaparib alone
[23] = at 0.000305 µM, OCI-P5x cells, without rucaparib
[24] = at 0.00122 µM, OCI-C5x cells, with rucaparib 10 µM, 100% = cells with rucaparib alone
[25] = at 0.00122 µM, OCI-C5x cells, without rucaparib
[26] = at 0.00122 µM, OCI-P5x cells, with rucaparib 20 µM, 100% = cells with rucaparib alone
[27] = at 0.00122 µM, OCI-P5x cells, without rucaparib
[28] = at 0.00488 µM, OCI-C5x cells, with rucaparib 10 µM, 100% = cells with rucaparib alone
[29] = at 0.00488 µM, OCI-C5x cells, without rucaparib
[30] = at 0.00488 µM, OCI-P5x cells, with rucaparib 20 µM, 100% = cells with rucaparib alone
[31] = at 0.00488 µM, OCI-P5x cells, without rucaparib
[32] = at 0.0195 µM, OCI-C5x cells, with rucaparib 10 µM, 100% = cells with rucaparib alone
[33] = at 0.0195 µM, OCI-C5x cells, without rucaparib
[34] = at 0.0195 µM, OCI-P5x cells, with rucaparib 20 µM, 100% = cells with rucaparib alone
[35] = at 0.0195 µM, OCI-P5x cells, without rucaparib
[36] = at 0.0781 µM, OCI-C5x cells, with rucaparib 10 µM, 100% = cells with rucaparib alone
[37] = at 0.0781 µM, OCI-C5x cells, without rucaparib
[38] = at 0.0781 µM, OCI-P5x cells, with rucaparib 20 µM, 100% = cells with rucaparib alone
[39] = at 0.0781 µM, OCI-P5x cells, without rucaparib
[40] = at 0.313 µM, OCI-C5x cells, with rucaparib 10 µM, 100% = cells with rucaparib alone
[41] = at 0.313 µM, OCI-C5x cells, without rucaparib
[42] = at 0.313 µM, OCI-P5x cells, with rucaparib 20 µM, 100% = cells with rucaparib alone
[43] = at 0.313 µM, OCI-P5x cells, without rucaparib
[44] = at 1.25 µM, OCI-C5x cells, with rucaparib 10 µM, 100% = cells with rucaparib alone
[45] = at 1.25 µM, OCI-C5x cells, without rucaparib
[46] = at 1.25 µM, OCI-P5x cells, with rucaparib 20 µM, 100% = cells with rucaparib alone
[47] = at 1.25 µM, OCI-P5x cells, without rucaparib
[48] = at 5 µM, OCI-C5x cells, with rucaparib 10 µM, 100% = cells with rucaparib alone
[49] = at 5 µM, OCI-C5x cells, without rucaparib
[50] = at 5 µM, OCI-P5x cells, with rucaparib 20 µM, 100% = cells with rucaparib alone
[51] = at 5 µM, OCI-P5x cells, without rucaparib

C[C@H]1Oc2cc(cnc2N)-c2c(nn(C)c2C#N)CN(C)C(=O)c2ccc(F)cc21
active: AC50 [1] 14.8 µM | AC50 [2] 10.5 µM | AC50 [3] 9.34 µM

Nc1ccn([C@@H]2O[C@H](CO)[C@@H](O)C2(F)F)c(=O)n1
2720: cell count [9, 17]
inactive: parasite load remaining [4] 8.34% | outcome [6] | outcome [7] | outcome [8] | fold change [9, 14] 0.809 | viability [11, 20] 107% | z-score [12] -1.98
190%: viability [4]
active: AC50 [1] 0.0186 µM | AC50 [5] 0.526 µM | viability [11, 21] 87.2% | viability [11, 22] 74.1% | viability [11, 23] 32.9% | viability [11, 24] 90.4% | viability [11, 25] 93.9% | viability [11, 26] 55.8% | viability [11, 27] 27% | viability [11, 28] 81% | viability [11, 29] 80% | viability [11, 30] 57.2% | viability [11, 31] 22.9% | viability [11, 32] 69.2% | viability [11, 33] 58.3% | viability [11, 34] 47.3% | viability [11, 35] 22% | viability [11, 36] 56.5% | viability [11, 37] 47.8% | viability [11, 38] 50.9% | viability [11, 39] 25.3% | viability [11, 40] 36.8% | viability [11, 41] 35.1% | viability [11, 42] 58.9% | viability [11, 43] 22.7% | viability [11, 44] 33.1% | viability [11, 45] 30.2% | viability [11, 46] 53.9% | viability [11, 47] 25.7% | viability [11, 48] 14.3% | viability [11, 49] 14.2% | viability [11, 50] 42.3% | viability [11, 51] 17.7%
0.323 and -0.775: z-score [10, 18]
10.5 and 7.93: z-score [10, 19]
2200: cell count [9, 16]
2.54: fold change [9, 15]

OCCn1cc(-c2ccc3c(c2)CC/C3=N\O)c(-c2ccncc2)n1
inactive: outcome [5] | outcome [8] | plate-normalised HSF1 focus index [13] 1.09
6750: cell count [13]
active: AC50 [1] 14.8 µM
1.73: SSMD [13]

COc1ccc(-c2cc3nccn3c(Nc3ncccc3C(N)=O)n2)cc1OC
-0.302: SSMD [13]
active: AC50 [1] 11.8 µM | AC50 [5] 3.32 µM | AC50 [2] 4.68 µM | AC50 [3] 5.25 µM
inactive: plate-normalised HSF1 focus index [13] 0.994
6940: cell count [13]

O=C(CCCCCCC(=O)Nc1ccc([C@H]2O[C@@H](CSc3nc(-c4ccccc4)c(-c4ccccc4)o3)C[C@@H](c3ccc(CO)cc3)O2)cc1)NO
inactive: outcome [1] | outcome [3] | outcome [7] | outcome [8] | viability [11, 20] 114% | viability [11, 21] 141% | viability [11, 23] 111% | viability [11, 24] 112% | viability [11, 25] 131% | viability [11, 27] 114% | viability [11, 28] 115% | viability [11, 29] 132% | viability [11, 31] 108% | viability [11, 32] 112% | viability [11, 33] 130% | viability [11, 36] 112% | viability [11, 37] 139% | viability [11, 38] 102% | viability [11, 39] 106% | viability [11, 40] 116% | viability [11, 41] 137% | viability [11, 42] 104% | viability [11, 43] 109% | viability [11, 44] 110% | viability [11, 45] 139% | viability [11, 46] 106% | viability [11, 47] 116% | viability [11, 48] 128% | viability [11, 49] 158% | viability [11, 51] 108%
active: AC50 [5] 13.2 µM | viability [11, 22] 97.6% | viability [11, 26] 90.6% | viability [11, 30] 90% | viability [11, 34] 72% | viability [11, 35] 79.1% | viability [11, 50] 21.1%

CNC(=O)c1cc(Oc2ccc(NC(=O)Nc3ccc(Cl)c(C(F)(F)F)c3)c(F)c2)ccn1
active: AC50 [1] 16.6 µM | AC50 [5] 13.2 µM | AC50 [3] 20.9 µM | AC50 [6] 9.35 µM | IC50 [8] 20.9 µM | viability [11, 21] 90.4% | viability [11, 25] 90.8% | viability [11, 29] 98.5% | viability [11, 33] 91.4% | viability [11, 37] 88.4% | viability [11, 50] 80.9%
2520: cell count [9, 16]
0.959: fold change [9, 15]
2900: cell count [9, 17]
inactive: fold change [9, 14] 0.87 | z-score [10, 18] -0.38 | viability [11, 20] 108% | viability [11, 22] 101% | viability [11, 23] 104% | viability [11, 24] 108% | viability [11, 26] 109% | viability [11, 27] 106% | viability [11, 28] 109% | viability [11, 30] 114% | viability [11, 31] 109% | viability [11, 32] 114% | viability [11, 34] 115% | viability [11, 35] 116% | viability [11, 36] 106% | viability [11, 38] 115% | viability [11, 39] 110% | viability [11, 40] 104% | viability [11, 41] 102% | viability [11, 42] 115% | viability [11, 43] 117% | viability [11, 44] 107% | viability [11, 45] 104% | viability [11, 46] 103% | viability [11, 47] 117% | viability [11, 48] 125% | viability [11, 49] 105% | viability [11, 51] 121%
1.02: z-score [10, 19]

CCNC(=O)Nc1ccc(-c2nc3c(c(N4CCOC[C@@H]4C)n2)CCN(C2COC2)C3)cc1
active: AC50 [1] 2.95 µM | AC50 [5] 0.332 µM | AC50 [3] 1.32 µM
